Where a name gives a salt, the structure may show the parent alone.
tested on: A549-CANX-COX4; assay: phenotypically active (imaging signature differs from DMSO and reproducible) at any of 0.3-9 uM (binary (1 = active, 0 = inactive)); higher = active; conditions: treatment time: 24 h
Summary of the method: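 Two criteria together defined phenotypic activity: deviation and reproducibility. Deviation meant ≥3 of 4 wells beyond the 95th percentile of Euclidean distances in solvent control wells, and reproducibility meant a median replicate Pearson correlation above the 95th percentile of non-replicates. Wells had been treated for 24 h at 0.3, 1, 3 or 9 µM in fifteen gene-edited A549, HepG2 and WPMY1 reporter lines before live imaging.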

Phenotypically active, active:
Nc1nc(Cl)nc2c1ncn2[C@@H]1O[C@H](CO)[C@@H](O)[C@@H]1F [clofarabine] 1
Cc1nc(Nc2ncc(C(=O)Nc3c(C)cccc3Cl)s2)cc(N2CCN(CCO)CC2)n1 [dasatinib] 1
O=C(NCc1cccc(O)c1)Nc1nc(-c2ccncc2)cs1 [RKI 1447 dihydrochloride] 1
CC(C)n1nc(-c2cc3cc(O)ccc3[nH]2)c2c(N)ncnc21 1
COc1ccc(-c2ccc3ncc4c(c3c2)n(-c2ccc(N3CCNCC3)c(C(F)(F)F)c2)c(=O)n4C)cn1 1
CC(C)(C)c1cnc(CSc2cnc(NC(=O)C3CCNCC3)s2)o1 1
O=C(O)c1ccc(Nc2ncc3c(n2)-c2ccc(Cl)cc2C(c2c(F)cccc2F)=NC3)cc1 1
COc1ccc(S(=O)(=O)N(C(C)=O)c2ccccc2/C=C/c2cc[n+]([O-])cc2)cc1 1
CC(C)(C)Nc1nc(Nc2ccc(C(N)=O)cc2)cc(N)c1C#N 1
Nc1cccc(-c2cc3c(Oc4cccc(O)c4)ncnc3[nH]2)c1 1
c1ccc2c(c1)Cc1c(Nc3ccc4c(c3)OCCO4)n[nH]c1-2 1
Cc1c(NC(=O)OC[C@@H]2COCCN2)cn2ncnc(Nc3ccc4c(cnn4Cc4cccc(F)c4)c3)c12 1
CCC(=O)N1CCN(c2ccc(-n3c(=O)ccc4cnc5ccc(-c6cnc7ccccc7c6)cc5c43)cc2C(F)(F)F)CC1 [Torin 1] 1
COc1c(Nc2cc(C)[nH]n2)nc(Sc2ccc(S(=O)(=O)Cc3cccc([N+](=O)[O-])c3F)cc2F)nc1N1CCOCC1 [Centrinone] 1
COc1cc2c(NC3CCN(C(C)C)CC3)nc(N3CCC(F)(F)CC3)nc2cc1OCCCN1CCCC1 1
CC(=O)c1c(C)c2cnc(Nc3ccc(N4CCNCC4)cn3)nc2n(C2CCCC2)c1=O 1
CN1c2ccccc2C(=O)N2CCc3c([nH]c4ccccc34)[C@H]21 [Evodiamine] 1
CO[C@H]1C=CC=C(C)C(=O)NC2=CC(=O)C(NCCN(C)C)=C(C[C@@H](C)C[C@H](OC)[C@H](O)[C@@H](C)C=C(C)[C@@H]1OC(N)=O)C2=O [17-DMAG hydrochloride] 1
Cc1noc(C)c1-c1cc(O)cc(C(O)c2ccccc2)c1 (centres undefined) 1
O=C(Nc1ccc(-c2ccnc(Nc3ccc(N4CCOCC4)cc3)n2)cc1)[C@@H]1CCCN1 1
NC1(C(=O)N[C@@H](CCO)c2ccc(Cl)cc2)CCN(c2ncnc3[nH]ccc23)CC1 1
NC(=O)Nc1cc(-c2cccc(F)c2)sc1C(=O)N[C@H]1CCCNC1 [AZD 7762 hydrochloride] 1
COc1cc2nc(-c3cc(F)ccc3O)nc(N[C@@H]3CNC[C@H]3C(C)(C)O)c2cc1OC 1
Cc1c[nH]c2nccc(Oc3c(F)cc(Nc4cc(Cl)nc(N)n4)cc3F)c12 1
C[C@H]1[C@H]2CC[C@H]3[C@@H]4CC=C5C[C@@H](N(C)C)CC[C@]5(C)[C@H]4CC[C@]23CN1C [Conessine] 1
CON(C)C(=O)N1N=C(c2cc(F)ccc2F)S[C@@]1(CCCN)c1ccccc1 [ARRY 520 trifluoroacetate] 1
CC[C@H](CO)Nc1nc(NCc2ccc(-c3ccccn3)cc2)c2ncn(C(C)C)c2n1 1
Oc1cccc(-c2nc(N3CCOCC3)c3oc4ncccc4c3n2)c1 [PI 103 hydrochloride] 1
COc1cc(/C=C/c2ccc(OC)cc2OC)cc(OC)c1 1
COc1cc2c(cc1-c1c(C)noc1C)ncc1[nH]c(=O)n([C@H](C)c3ccccn3)c12 [I-BET 151 dihydrochloride] 1
COc1cccc(-c2cc(F)ccc2[C@H]2Cc3nc(N)nc(C)c3C(=O)N2)n1 1
COc1cc(C(=O)NC2CCN(C)CC2)c(F)cc1Nc1ncc2c(n1)N(C1CCCC1)CC(F)(F)C(=O)N2C [TAK 960 hydrochloride] 1
CC[C@]1(O)C[C@@H]2CN(CCc3c([nH]c4ccccc34)[C@@](C(=O)OC)(c3cc4c(cc3OC)N(C=O)[C@H]3[C@@](O)(C(=O)OC)[C@H](OC(C)=O)[C@]5(CC)C=CCN6CC[C@]43[C@@H]65)C2)C1 [vincristine] 1
OC[C@H]1O[C@@H](n2cnc3c(NCc4ccco4)ncnc32)[C@H](O)[C@@H]1O [Kinetin riboside] 1
N#Cc1c(C2CCNCC2)cc(-c2c(O)cccc2OCC2CC2)nc1N 1
C=CC(=O)Nc1cccc(Nc2nc(Nc3ccc(OCCOC)cc3)ncc2F)c1 1
COc1cc(N2CCC(N3CCN(C)CC3)CC2)ccc1Nc1ncnc(Nc2ccccc2S(=O)(=O)C(C)C)n1 1
Fc1ccccc1CNCc1ccc(-c2ccnc3[nH]ccc23)cc1 [OXA 06 dihydrochloride] 1
C[C@H]1COCCN1c1cc(C2(S(=O)(=O)C3CC3)CC2)nc(-c2ccc(NC(=S)NCCO)cc2)n1 1
